The text below walks through data of PubChem BioAssay (NCATS).

Results filed as inconclusive are left out. The source made the active and inactive calls. Calls follow the shape of the dose curve; as a rule, active = well fitted curve in the direction sought with a large enough effect; inconclusive = small, poorly fitted or top-dose-only effect, or another doubt; inactive = no such curve, though single readings can be large; an effect the other way counts as inactive or inconclusive.

Test [1] can be described thus: qHTS of pediatric cancer cell lines to identify multiple opportunities for drug repurposing: Primary screen for BT-37 cells (AID 1347094). Also: potency is read from the fitted curve at half-maximal effect. The procedure, abridged:
(§1)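 Cells seeded at 500-1,000 cells/well in growth media, rested 5 hours at 37 degrees C, 5% CO2, then dosed; MIPE compounds at 11-point (from 0.78 nM) and NPC at 8-point (from 0.59 nM) final concentrations. Viability by CellTiter-Glo luminescence after 48 hours.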

Test [2] can be described thus: qHTS of pediatric cancer cell lines to identify multiple opportunities for drug repurposing: Primary screen for NB-EBc1 cells (AID 1347095). Also: potency is read from the fitted curve at half-maximal effect. The procedure, abridged:
as §1

A short description of test [3]: qHTS of pediatric cancer cell lines to identify multiple opportunities for drug repurposing: Primary screen for Saos-2 cells (AID 1347097). Also: nearly all actives have a fitted effect of over 40% in size. Also: potency is read from the fitted curve at half-maximal effect. The procedure, abridged:
as §1

Test [4] in a line: qHTS of pediatric cancer cell lines to identify multiple opportunities for drug repurposing: Primary screen for LAN-5 cells (AID 1347100). Also: potency is read from the fitted curve at half-maximal effect. The procedure, abridged:
(§2)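 Cells (500-1,000/well) rested 5 h, then received compounds for 48 h; metabolically active cells were measured by CellTiter-Glo luminescence. Final concentrations spanned up to 46 µM (MIPE, 11-point) or 0.59 nM-46 µM (NPC, 8-point) in primary screens, 11-point in follow-ups.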

A short description of test [5]: qHTS of pediatric cancer cell lines to identify multiple opportunities for drug repurposing: Primary screen for Rh18 cells (AID 1347102). Also: nearly all actives have a fitted effect of over 65% in size. Also: potency is read from the fitted curve at half-maximal effect. The procedure, abridged:
as §2

Test [6] can be described thus: qHTS of pediatric cancer cell lines to identify multiple opportunities for drug repurposing: Primary screen for U-2 OS cells (AID 1347096). Also: nearly all actives have a fitted effect of over 50% in size. The procedure, abridged: as §2
Test [7] can be described thus: qHTS of pediatric cancer cell lines to identify multiple opportunities for drug repurposing: Primary screen for SK-N-SH cells (AID 1347098). Also: nearly all actives have a fitted effect of over 65% in size. Also: potency is read from the fitted curve at half-maximal effect. The procedure, abridged: as §2
Test [8] can be described thus: qHTS of pediatric cancer cell lines to identify multiple opportunities for drug repurposing: Primary screen for NB1643 cells (AID 1347099). Also: nearly all actives have a fitted effect of over 50% in size. Also: potency is read from the fitted curve at half-maximal effect. The procedure, abridged: as §1
Test [9] is described as follows: qHTS of pediatric cancer cell lines to identify multiple opportunities for drug repurposing: Primary screen for BT-12 cells (AID 1347101). Also: nearly all actives have a fitted effect of over 25% in size. Also: potency is read from the fitted curve at half-maximal effect. The procedure, abridged: as §2

As to `CCCCN(CCN(CCCC)C(=O)N1CCOCC1)C(=O)N1CCOCC1`, the Potency entry in test [1], in test [2], in [4] and in test [5] was “inactive” in each case. In test [3], the Potency is 23.7 µM (active).
As for `CN(C)CCOC(c1ccccc1)c1ccc(Br)cc1` (stereo not drawn), the Potency entry in test [1], in test [2], in [6], in test [3], in [8] and in [4] was “inactive” throughout. Also, the Potency result in test [9] and in [5] was “inactive” each time. Also, the Potency in [7] is 15.4 µM (active).
On to `Nc1nnnn1-c1ccccc1`, for which the Potency entry in test [1], in test [2], in [6], in [3], in test [7] and in [8] was “inactive” throughout. Also, the Potency result in [9] and in [5] was “inactive” in each case.
Turning to `COc1cc2c(cc1OC)C(=O)CC2`, the Potency result in [1], in [2], in test [6], in test [3], in test [7] and in [8] was “inactive” each time. Moreover, the Potency result in [4], in test [9] and in [5] was “inactive” in each case.
In the case of `CCCCC(CC)COC(=O)c1ccccc1C(=O)O` (stereo not drawn), the Potency entry in test [1], in test [2], in test [6], in test [3], in [7] and in [8] was “inactive” in each case. For the same molecule, the Potency entry in [4], in [9] and in test [5] was “inactive” in each case.
For `CC(C)Cc1ccc(C(C)C(=O)OCc2ccccn2)cc1` (stereo not drawn), the Potency entry in test [1], in test [2], in test [6], in [3], in test [7] and in test [8] was “inactive” throughout. For the same molecule, the Potency entry in test [4], in test [9] and in [5] was “inactive” in each case.
With `CCOc1ccc(NS(=O)(=O)c2ccc(N)cc2)nn1`, the Potency result in test [1], in test [2], in test [6], in [3], in test [7] and in test [5] was “inactive” throughout.
Consider `Cc1ccccc1C(=O)N1CC/C(=N\OS(=O)(=O)O)c2ccc(Cl)cc21`, for which the Potency result in test [1], in test [2], in [6], in [3], in [7] and in [8] was “inactive” each time. Moreover, the Potency result in [4], in test [9] and in [5] was “inactive” in each case.
As to `CCOC(=O)c1cc(=O)c2c(OCC(COc3cccc4oc(C(=O)OCC)cc(=O)c34)OC(=O)[C@@H](N)CCCCN)cccc2o1`, the Potency result in test [1], in test [2], in test [6], in test [3], in test [7] and in test [8] was “inactive” each time. Further, the Potency entry in test [4], in test [9] and in test [5] was “inactive” in each case.
Regarding `NCC(=O)O`, the Potency result in test [1], in test [2], in test [3], in [7], in test [8] and in test [4] was “inactive” in each case. Further, the Potency entry in test [5] was “inactive”.
Turning to `Cc1ccc(CCn2c3c(c4cc(Cl)ccc42)CN(C)CC3)cn1`, the Potency entry in test [1], in test [2], in test [6], in [3], in test [8] and in test [4] was “inactive” each time. Further, the Potency result in [5] was “inactive”.
On to `Nc1ccc(O)cc1`, for which the Potency entry in test [1], in test [2], in [6], in [7], in test [9] and in test [5] was “inactive” each time. For the same molecule, the Potency in [4] was 15 µM (active).
For the molecule `Nc1c[n+](N2CCOCC2)no1`, the Potency result in test [1], in test [2], in test [6], in test [3], in test [7] and in test [8] was “inactive” throughout. Besides, the Potency result in test [4], in test [9] and in test [5] was “inactive” in each case.
`CCC[C@H](N[C@@H](C)C(=O)N1[C@H](C(=O)O)C[C@@H]2CCCC[C@@H]21)C(=O)OCC`: the Potency result in test [1], in [2], in test [6], in test [3], in test [8] and in [4] was “inactive” in each case. For the same molecule, the Potency result in [9] and in [5] was “inactive” in each case.
On to `CC(C)C[C@H](NC(=O)CNC(=O)[C@H](Cc1ccc(O)cc1)NC(=O)[C@H](CO)NC(=O)[C@H](Cc1c[nH]c2ccccc12)NC(=O)[C@H](Cc1cnc[nH]1)NC(=O)[C@@H]1CCC(=O)N1)C(=O)N[C@@H](CCCN=C(N)N)C(=O)N1CCC[C@H]1C(=O)NCC(N)=O` (stereo in doubt), for which the Potency entry in test [1], in test [2], in test [6], in test [3], in [7] and in test [8] was “inactive” in each case. Further, the Potency result in [4], in [9] and in [5] was “inactive” each time.
In the case of `CC(C)(c1ccc(O)cc1)c1ccc(O)cc1`, the Potency entry in [1], in test [2], in test [6], in [8], in test [4] and in test [5] was “inactive” each time.
With `Cc1cc(O)c(C)c(C)c1O`, the Potency entry in [1], in [2], in test [6], in test [3], in [7] and in test [8] was “inactive” each time. For the same molecule, in test [5], the Potency entry is “inactive”. Also, in [4], the Potency was 16.8 µM (active).
For `O=[N+]([O-])c1ccc(O)c2ncccc12`, the Potency in test [1] is 15.5 µM (active); in test [2], 2.37 µM (active); in test [3], 10.6 µM (active); in test [7] it was 3.44 µM (active); in test [8], 1.88 µM (active); in test [4], 3.76 µM (active). Besides, the Potency in [9] is 5.5 µM (active).
On to `O=C(COCCOCCOCC(=O)Nc1c(I)cc(I)c(C(=O)O)c1I)Nc1c(I)cc(I)c(C(=O)O)c1I`, for which the Potency entry in test [1], in test [2], in test [6], in test [3], in test [7] and in test [8] was “inactive” each time. Moreover, the Potency entry in test [4], in [9] and in test [5] was “inactive” each time.
Take `CC(=O)/C=C/C=C1/C2CCC(C2)C1(C)C` (stereo not drawn): the Potency entry in test [1], in [2], in test [6], in test [3], in test [7] and in [8] was “inactive” in each case. In addition, the Potency entry in [4], in [9] and in test [5] was “inactive” in each case.
As for `Cc1oc(-c2ccccc2)nc1CCC(=O)c1ccc(CC2SC(=O)NC2=O)cc1` (stereo not drawn), the Potency result in [1], in test [2], in test [6], in [3], in [7] and in test [8] was “inactive” each time. Also, in [5], the Potency entry was “inactive”.
For `CC(=O)OCC[N+](C)(C)C`, the Potency result in test [1], in test [2], in test [3], in [7], in test [8] and in [4] was “inactive” throughout. Also, the Potency entry in test [9] and in test [5] was “inactive” throughout.
For the molecule `C[C@@H](C1=C(CCN(C)C)Cc2ccccc21)c1ccccn1`, the Potency result in [1], in test [2], in test [6], in [3], in test [4] and in test [5] was “inactive” in each case.
Turning to `Nc1ccc(C(=O)OCC(O)CO)cc1` (stereo not drawn), the Potency result in test [1], in test [2], in [6], in test [3], in test [7] and in test [4] was “inactive” each time. Further, the Potency result in test [9] and in [5] was “inactive” in each case. Moreover, the Potency in test [8] is 0.001 µM (active).
Take `CCC(CN)=C(c1ccccc1)c1ccccc1`: the Potency result in test [1], in [2], in [6], in [3], in test [8] and in test [9] was “inactive” throughout. Moreover, the Potency entry in [5] was “inactive”.
For `COC(=O)C1=C(C)NC(COC(N)=O)=C(C(=O)OC(C)C)C1c1cccc(Cl)c1Cl` (stereo not drawn), the Potency result in test [2], in test [6], in [8], in test [4] and in test [5] was “inactive” throughout. In test [7], the Potency is 24.4 µM (active).
Regarding `Cc1cccc(N(C)C(=S)Oc2ccc3c(c2)C2CCC3C2)c1` (stereo not drawn), the Potency result in test [7] and in test [4] was “inactive” throughout.
Consider `CN1CCC(Nc2ncc3ncnc(Nc4ccc(F)c(Cl)c4)c3n2)CC1`, for which the Potency in test [1] is 17.4 µM (active); in test [5], 26.6 µM (active). Besides, the Potency result in [3] and in test [8] was “inactive” each time.
For `CCN(CC)CCOc1ccc(/C(=C(\Cl)c2ccccc2)c2ccccc2)cc1`, the figures for the Potency in test [3] and in test [9] were 26.6 µM (active) and 15.5 µM (active), respectively.
Regarding `CN1CCCN(C(c2ccccc2)c2ccc(Cl)cc2)CC1` (stereo not drawn), the Potency result in test [2] and in test [6] was “inactive” throughout. The figures for the Potency in test [7] and in test [4] were 15.4 µM (active) and 15 µM (active), respectively.
Turning to `O=C(c1cc(O)c(O)c(O)c1)c1ccc(O)c(O)c1O`, the Potency result in [2], in test [8] and in test [5] was “inactive” in each case. For the same molecule, the Potency in test [3] is 26.6 µM (active).
For the molecule `Nc1cc(C(F)(F)F)ccc1S`, the Potency result in test [1] and in [4] was “inactive” in each case.
Take `CC(CC1c2ccccc2CCc2ccccc21)CN(C)C` (stereo not drawn): the Potency result in test [2], in [6], in [8], in [4] and in test [5] was “inactive” in each case.
For the molecule `Cc1cccc(N(C)C(=S)Oc2ccc3c(c2)CCC3)c1`, the Potency result in test [1], in test [6], in test [8], in test [4] and in test [5] was “inactive” throughout.
Turning to `O=C(OCC(O)CO)c1ccccc1Nc1ccnc2c(C(F)(F)F)cccc12` (stereo not drawn), the Potency result in test [1], in test [2], in test [8], in [4] and in test [5] was “inactive” in each case.
`Nc1ccc2c(c1)CN1C(=O)c3ccccc3C1=N2`: the Potency in test [2] was 0.651 µM (active).
As for `O=C1Nc2ccccc2C1(c1ccc(O)cc1)c1ccc(O)cc1`, the Potency result in test [6], in test [3], in test [4] and in test [5] was “inactive” each time.
Regarding `COc1ccc([C@@H]2Sc3ccccc3NC(=O)[C@@H]2O)cc1`, the Potency result in [6], in test [8] and in test [5] was “inactive” in each case.
